Measurements published in PubChem BioAssay (EPA / NIEHS).
“And” between values parts separate entries of the source, which are not always exact repeats. Equal values may be shown once. Inconclusive results are not listed. Some structures have more than one record in an assay (separate samples or runs), and their calls can disagree. The source made the active and inactive calls. Rule for the calls, unless noted: active = hit-call score of the fitted dose curve at least 0.9, where 1 is the maximum; inconclusive = response in the unintended direction; inactive = score below 0.9.

Key:
[1] = read-out: Cellular tumor antigen p53 (Homo sapiens) (UniProt P04637); assay: LTEA_HepaRG_TP53: Life Technologies and Expression Analysis (LTEA) Assay for Tumor Protein P53 (TP53) using HepaRG (AID 2283537; active = hit-call score of the fitted dose curve at least 0.9, where 1 is the maximum; inactive = score below 0.9); conditions: mRNA level, 48 h; actives raise or lower the signal
In short: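 TP53 transcript measured by qRT-PCR, normalized to three housekeeping genes, after 48 h treatment of human HepaRG cultures with chemicals from 100 uM downward in half-log steps (0.5% DMSO vehicle, serum-free induction medium). Up- or down-regulation fitted against DMSO.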

[2] = read-out: UDP glucuronosyltransferase (UGT1A1), UGT1A1 (gene 54658); assay: LTEA_HepaRG_UGT1A1: Life Technologies and Expression Analysis (LTEA) Assay for UDP glucuronosyltransferase (UGT1A1) using HepaRG (AID 2283538; active = hit-call score of the fitted dose curve at least 0.9, where 1 is the maximum; inactive = score below 0.9); conditions: mRNA level, 48 h; actives raise or lower the signal
In short: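 Readout is UGT1A1 transcript level by qRT-PCR, normalized to three housekeeping genes, after 48 h chemical treatment of HepaRG cells. Concentrations ran from 100 uM down in half-log steps with 0.5% DMSO, and gain or loss relative to DMSO was fitted.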

[3] = read-out: UDP glucuronosyltransferase (UGT1A6), UGT1A6 (gene 54578); assay: LTEA_HepaRG_UGT1A6: Life Technologies and Expression Analysis (LTEA) Assay for UDP glucuronosyltransferase (UGT1A6) using HepaRG (AID 2283539; active = hit-call score of the fitted dose curve at least 0.9, where 1 is the maximum; inactive = score below 0.9); conditions: mRNA level, 48 h; actives raise or lower the signal
In short: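 Expression was quantified by TaqMan qRT-PCR on Fluidigm arrays with ACTB/GAPDH/POLR2A normalization and bidirectional fitting against 0.5% DMSO. HepaRG cells (~100,000/well) were treated in duplicate for 48 h at eight half-log concentrations up to 100 uM in serum-free induction medium.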

[4] = read-out: X-box binding protein 1 (XBP1), XBP1 (gene 7494); assay: LTEA_HepaRG_XBP1: Life Technologies and Expression Analysis (LTEA) Assay for X-box binding protein 1 (XBP1) using HepaRG (AID 2283540; active = hit-call score of the fitted dose curve at least 0.9, where 1 is the maximum; inactive = score below 0.9); conditions: mRNA level, 48 h; actives raise or lower the signal
In short: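 XBP1 transcript by qRT-PCR (housekeeping-normalized: ACTB, GAPDH, POLR2A) after 48 h chemical treatment of HepaRG cells, 8-point half-log series topping at 100 uM, vehicle 0.5% DMSO. Gain and loss of signal fitted relative to DMSO.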

[5] = LTEA_HepaRG_LDH_cytotoxicity: Cytotoxicity Assessment in the Life Technologies and Expression Analysis (LTEA) Assay (AID 2283563);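 for AC50: LDH activity released into spent culture medium as a marker of cell death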
In short: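 LDH release into culture medium read after 48 h chemical treatment of HepaRG cells. Duplicate wells, eight-point half-log series topping at 100 uM, 0.5% DMSO vehicle and baseline.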

[6] = ATG_XTT_Cytotoxicity: Cytotoxicity Assessment in the Attagene TRANS-FACTORIAL HepG2 Assay (AID 2283584)
In short: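 Viability endpoint from XTT after 24 h chemical exposure of reporter-transfected human HepG2 liver cells; signal loss fitted relative to DMSO negative control.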

[7] = TOX21_p53_BLA_p2_viability: Viability Assessment in the Tox21 HCT-116 p53 Agonism Beta-lactamase Assay, Phase 2 (AID 2283591);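 note: compound exposure lasted 16 h at 37 °C; actives lower the ATP signal meaning cytotoxicity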
In short: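 HCT-116 p53-bla cells (4000/well) rested 5 h at 37C, then received compounds in DMSO (217-fold dilution) for 16 h at 37C, 5% CO2. After the CCF4 read, CellTiter-Glo was added; ATP luminescence was read after 30 min at room temperature.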

[8] = biological target: Cellular tumor antigen p53 (Homo sapiens) (UniProt P04637); assay: TOX21_p53_BLA_p2_ratio: Tox21 HCT-116 p53 Agonism Beta-lactamase Assay, Ratio, Phase 2 (AID 2283592)
In short: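 Gain-of-signal p53 agonism was scored from the beta-lactamase FRET ratio (460/530 nm, 405 nm excitation) in HCT116 cells treated 16 h at 37C, 5% CO2, with DMSO serving as negative control and baseline.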

[9] = TOX21_p53_BLA_p3_viability: Viability Assessment in the Tox21 HCT-116 p53 Agonism Beta-lactamase Assay, Phase 3 (AID 2283593);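 note: cells exposed to compound for 16 h before reading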
In short: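 HCT-116 cells (4000/well) rested 5 h at 37C, then got DMSO compounds by pin tool (217-fold dilution) for 16 h at 37C, 5% CO2. After the bla read, CellTiter-Glo was added and luminescence read at 30 min, room temperature.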

[10] = TOX21_p53_BLA_p4_viability: Viability Assessment in the Tox21 HCT-116 p53 Agonism Beta-lactamase Assay, Phase 4 (AID 2283597);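 note: hits lower the luminescence signal meaning cytotoxicity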
In short: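 Following a 16 h exposure at 37C, the treated HCT116 wells were first read for the FRET ratio. They were then lysed with CellTiter-Glo, and ATP luminescence was recorded after 30 min at room temperature.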

[11] = biological target: Cellular tumor antigen p53 (Homo sapiens) (UniProt P04637); assay: TOX21_p53_BLA_p5_ratio: Tox21 HCT-116 p53 Agonism Beta-lactamase Assay, Ratio, Phase 5 (AID 2283599)
In short: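 HCT-116 cells carrying a p53-inducible beta-lactamase reporter were seeded at 4000 cells/well and dosed after 5 h with compound in DMSO (217-fold dilution). After 16 h at 37C, CCF4-AM substrate was added for 2 h, and the 460/530 nm emission ratio was scored as gain-of-signal versus DMSO.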

[12] = TOX21_p53_BLA_p5_viability: Viability Assessment in the Tox21 HCT-116 p53 Agonism Beta-lactamase Assay, Phase 5 (AID 2283600)
In short: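 After the 460/530 nm beta-lactamase measurement, the wells received an ATP-detection luciferase reagent; signal was read 30 min later at RT. Compound treatment lasted 16 h on cells pre-incubated 5 h post-seeding.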

[13] = biological target: Cellular tumor antigen p53 (Homo sapiens) (UniProt P04637); assay: TOX21_p53_BLA_p4_ratio: Tox21 HCT-116 p53 Agonism Beta-lactamase Assay, Ratio, Phase 4 (AID 2283601)
In short: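 HCT116 cells carrying an inducible beta-lactamase reporter were plated at 4000 cells/well, rested 5 h, then exposed to compounds in DMSO (217-fold dilution) for 16 h at 37C. CCF4-AM substrate was loaded 2 h at room temperature; 460/530 nm emission ratio scored gain-of-signal versus DMSO.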

[14] = Tanguay_ZF_120hpf_MORT_legacy: (Legacy) Oregon State University Tanguay Lab 120 Hour Post-fertilization zebrafish Assay for Mortality (AID 2283633);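 for AC50: fitted as increase in binary mortality versus DMSO negative control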
In short: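 Static waterborne exposure from 6 to 120 hpf at 28C of single dechorionated wild-type (5D) embryos per well, 0.64% DMSO final. Death recorded present/absent by brightfield at 24 and 120 hpf.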

[15] = Tanguay_ZF_120hpf_EYE_legacy: (Legacy) Oregon State University Tanguay Lab 120 Hour Post-fertilization zebrafish Assay for Eye Malformation (AID 2283636);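 note: binary presence or absence of eye malformation scored by brightfield in 120 hpf larvae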
In short: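 Dechorionated wild-type Tropical 5D zebrafish embryos were exposed statically from 6 hpf, one per well, to 120 hpf at 28C in sealed, foil-covered plates with 0.64% DMSO. Eye malformation was scored present/absent by brightfield microscopy against DMSO controls.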

[16] = Tanguay_ZF_120hpf_SNOU_legacy: (Legacy) Oregon State University Tanguay Lab 120 Hour Post-fertilization zebrafish Assay for Snout Malformation (AID 2283637)
In short: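 Tropical 5D wild-type zebrafish embryos, dechorionated with pronase at 4 hpf, were exposed singly from 6 hpf to 120 hpf statically at 28C in 0.64% DMSO. Snout malformation was scored present/absent by brightfield microscopy, fitted against DMSO.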

[17] = Tanguay_ZF_120hpf_JAW_legacy: (Legacy) Oregon State University Tanguay Lab 120 Hour Post-fertilization zebrafish Assay for Jaw Malformation (AID 2283638)
In short: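 Binary jaw-malformation call at 120 hpf by brightfield microscopy. Embryos (Tropical 5D strain, chorion removed at 4 hpf) were dosed statically at 6 hpf, one per well, at 28C with 0.64% DMSO. Embryos that died were not scored.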

[18] = biological target: Cellular tumor antigen p53 (Homo sapiens) (UniProt P04637); assay: TOX21_p53_BLA_p3_ratio: Tox21 HCT-116 p53 Agonism Beta-lactamase Assay, Ratio, Phase 3 (AID 2283596)
In short: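 HCT116 p53-bla cells (4000/well) given compound in DMSO (217-fold dilution) after 5 h, incubated 16 h at 37C. CCF4-AM substrate 2 h at room temperature; 460/530 nm emission ratio, gain fitted against DMSO.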

[19] = Tanguay_ZF_120hpf_AXIS_legacy: (Legacy) Oregon State University Tanguay Lab 120 Hour Post-fertilization zebrafish Assay for Body Axis Malformation (AID 2283635)
In short: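 Binary scoring of axis defects at 120 hpf under brightfield, fitted positive versus DMSO. Tropical 5D embryos, chorion removed by pronase at 4 hpf, were singly exposed in sealed, dark plates at 28C from 6 hpf; DMSO 0.64% final.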

[20] = Tanguay_ZF_120hpf_YSE_legacy: (Legacy) Oregon State University Tanguay Lab 120 Hour Post-fertilization zebrafish Assay for Yolk Sac Edema (AID 2283634)
In short: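 Presence or absence of yolk sac edema was recorded at 120 hpf in surviving larvae. These were wild-type Tropical 5D embryos, chorion removed at 4 hpf, held in static exposure at 28C from 6 hpf with 0.64% DMSO vehicle.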

Measured: AC50

Sequence of Cellular tumor antigen p53 (Homo sapiens) (P04637 whole entry, looked up): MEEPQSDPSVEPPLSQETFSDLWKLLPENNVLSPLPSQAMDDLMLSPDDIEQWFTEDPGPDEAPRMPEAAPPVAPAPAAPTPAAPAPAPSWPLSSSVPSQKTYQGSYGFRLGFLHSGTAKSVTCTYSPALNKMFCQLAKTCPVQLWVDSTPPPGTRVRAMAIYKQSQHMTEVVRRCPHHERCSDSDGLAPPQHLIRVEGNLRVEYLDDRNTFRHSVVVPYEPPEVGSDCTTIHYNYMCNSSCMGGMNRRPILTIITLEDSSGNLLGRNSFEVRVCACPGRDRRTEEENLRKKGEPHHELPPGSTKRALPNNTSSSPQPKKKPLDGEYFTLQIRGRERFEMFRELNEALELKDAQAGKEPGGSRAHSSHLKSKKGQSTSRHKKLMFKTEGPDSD

CCCCCCc1ccc(O)cc1O
inactive: [1] | [2] | [3] | [4] | [6] | [8] | [9] | [10] | [11] | [12] | [15] | [16] | [17]
active: [5] 77.7 µM | [7] 69.2 µM and 73.3 µM | [8] 53.5 µM and 42.9 µM | [9] 67.1 µM | [10] 69.2 µM and 73 µM | [11] 78.1 µM and 68.4 µM | [12] 74.9 µM | [13] 51.2 µM and 63.3 µM and 39.6 µM | [14] 25.9 µM

C[C@](N)(Cc1ccc(O)c(O)c1)C(=O)O
inactive: [1] | [2] | [3] | [4] | [5] | [6] | [7] | [8] | [9] | [18] | [10] | [11] | [12] | [13] | [14] | [19] | [15] | [16] | [17]

CN(C)c1ccc(N=NS(=O)(=O)O)cc1
inactive: [1] | [2] | [3] | [4] | [5] | [6] | [7] | [8] | [9] | [18] | [10] | [11] | [12] | [13] | [14] | [19] | [16] | [17]

CCCCCCCCCCCCCCCO
inactive: [1] | [2] | [3] | [4] | [5] | [6] | [7] | [8] | [9] | [18] | [11] | [20] | [19] | [15] | [17]

CC(C)=CCCC(C)CCO (centres undefined)
inactive: [1] | [2] | [3] | [4] | [5] | [6] | [7] | [8] | [9] | [10] | [11] | [12] | [14] | [20] | [19] | [15] | [16]

Cn1cnc([N+](=O)[O-])c1Sc1ncnc2nc[nH]c12
inactive: [1] | [4] | [5] | [6] | [7] | [9] | [10] | [12] | [19] | [16] | [17]
active: [2] 0.754 µM | [3] 3.9 µM | [8] 18.9 µM and 31.3 µM | [9] 4.91 µM | [10] 1.62 µM | [11] 29.8 µM and 34.8 µM | [13] 22.2 µM and 34.3 µM
